Results published in the supplement of paper PMC9446081.
± gives the standard deviation of the averaged measurements.

Tests used:
Assay in all cases: relative enzymatic activity vs untreated control (fraction); higher = less inhibition
Settings in all cases: 100 µM; incubation time: 2 h at 37 C
DNA gyrase = tested on: DNA gyrase
Procedure: (§1)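 In vitro enzymatic inhibition assays (ProFoldin kits) for 12 purified essential E. coli enzymes or complexes, each treated with 218 active antibacterial compounds at 100 µM for 2 h at 37°C. Read-outs were fluorescence or absorbance (phosphate detection, dye binding), converted to activity via standard curves and expressed relative to untreated DMSO controls.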

DNA helicase = DNA helicase (UniProt P0ACB1)
Chain of DNA helicase (P0ACB1 whole entry): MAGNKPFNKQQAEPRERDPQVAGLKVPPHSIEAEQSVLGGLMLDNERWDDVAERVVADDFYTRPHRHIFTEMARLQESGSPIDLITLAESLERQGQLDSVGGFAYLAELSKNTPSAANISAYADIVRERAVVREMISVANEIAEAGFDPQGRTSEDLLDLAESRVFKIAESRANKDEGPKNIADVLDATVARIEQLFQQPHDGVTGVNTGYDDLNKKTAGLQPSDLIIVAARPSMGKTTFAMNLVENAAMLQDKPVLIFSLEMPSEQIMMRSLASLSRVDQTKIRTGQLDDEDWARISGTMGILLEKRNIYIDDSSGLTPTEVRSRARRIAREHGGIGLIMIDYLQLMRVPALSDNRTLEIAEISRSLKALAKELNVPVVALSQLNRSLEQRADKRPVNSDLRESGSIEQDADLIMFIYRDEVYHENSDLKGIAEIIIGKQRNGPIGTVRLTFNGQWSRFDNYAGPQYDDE
Procedure: as §1

DNA ligase = DNA ligase (UniProt B1XA82)
Chain of DNA ligase (B1XA82 whole entry): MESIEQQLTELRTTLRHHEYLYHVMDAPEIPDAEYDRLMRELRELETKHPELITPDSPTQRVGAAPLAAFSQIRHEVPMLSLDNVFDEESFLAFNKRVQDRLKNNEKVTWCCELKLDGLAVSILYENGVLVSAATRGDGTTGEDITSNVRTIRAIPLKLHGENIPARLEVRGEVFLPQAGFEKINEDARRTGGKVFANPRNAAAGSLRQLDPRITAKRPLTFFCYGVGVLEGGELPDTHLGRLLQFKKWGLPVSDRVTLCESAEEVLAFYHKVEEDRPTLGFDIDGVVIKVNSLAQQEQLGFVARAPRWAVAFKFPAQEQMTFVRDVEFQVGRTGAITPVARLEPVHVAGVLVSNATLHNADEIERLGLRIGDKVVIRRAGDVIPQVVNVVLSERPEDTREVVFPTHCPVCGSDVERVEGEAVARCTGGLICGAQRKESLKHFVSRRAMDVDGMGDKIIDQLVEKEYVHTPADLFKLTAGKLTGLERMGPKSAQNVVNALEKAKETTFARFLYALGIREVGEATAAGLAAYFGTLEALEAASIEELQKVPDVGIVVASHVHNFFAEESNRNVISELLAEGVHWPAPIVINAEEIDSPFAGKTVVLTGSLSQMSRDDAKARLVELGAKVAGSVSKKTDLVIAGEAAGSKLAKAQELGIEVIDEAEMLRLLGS
Procedure: as §1

DNA polymerase = DNA polymerase (UniProt P10443)
Chain of DNA polymerase (P10443 whole entry): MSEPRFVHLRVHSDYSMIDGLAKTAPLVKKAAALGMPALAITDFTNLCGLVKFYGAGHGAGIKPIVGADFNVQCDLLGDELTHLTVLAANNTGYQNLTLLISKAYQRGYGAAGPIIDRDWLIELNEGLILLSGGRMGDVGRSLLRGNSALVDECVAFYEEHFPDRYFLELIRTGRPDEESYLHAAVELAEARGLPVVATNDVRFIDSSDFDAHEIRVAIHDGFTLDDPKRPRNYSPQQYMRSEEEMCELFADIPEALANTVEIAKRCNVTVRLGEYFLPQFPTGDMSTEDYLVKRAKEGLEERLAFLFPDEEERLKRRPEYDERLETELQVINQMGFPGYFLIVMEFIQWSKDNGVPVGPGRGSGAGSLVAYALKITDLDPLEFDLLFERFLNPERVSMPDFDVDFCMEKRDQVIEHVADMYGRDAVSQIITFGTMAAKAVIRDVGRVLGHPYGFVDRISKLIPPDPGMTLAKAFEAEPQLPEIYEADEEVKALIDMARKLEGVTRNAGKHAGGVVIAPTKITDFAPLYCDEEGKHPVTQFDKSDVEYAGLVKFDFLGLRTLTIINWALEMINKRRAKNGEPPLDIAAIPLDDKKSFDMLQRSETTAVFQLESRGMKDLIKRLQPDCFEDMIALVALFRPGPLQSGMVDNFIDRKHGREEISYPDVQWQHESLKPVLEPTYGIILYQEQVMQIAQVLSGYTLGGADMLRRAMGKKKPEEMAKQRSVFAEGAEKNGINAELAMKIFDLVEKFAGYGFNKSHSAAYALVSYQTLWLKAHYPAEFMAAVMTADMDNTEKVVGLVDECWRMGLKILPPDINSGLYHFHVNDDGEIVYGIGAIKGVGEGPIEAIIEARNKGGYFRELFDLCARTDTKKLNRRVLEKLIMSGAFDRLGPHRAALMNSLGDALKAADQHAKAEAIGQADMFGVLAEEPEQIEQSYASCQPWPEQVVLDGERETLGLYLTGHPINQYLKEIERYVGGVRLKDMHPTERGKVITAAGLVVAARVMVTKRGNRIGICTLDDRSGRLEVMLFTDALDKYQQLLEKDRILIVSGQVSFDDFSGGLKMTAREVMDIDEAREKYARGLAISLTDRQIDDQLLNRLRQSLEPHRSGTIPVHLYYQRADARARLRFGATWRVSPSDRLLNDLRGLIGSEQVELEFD
Procedure: as §1

DNA primase = DNA primase (UniProt P0ABS7)
Chain of DNA primase (P0ABS7 whole entry): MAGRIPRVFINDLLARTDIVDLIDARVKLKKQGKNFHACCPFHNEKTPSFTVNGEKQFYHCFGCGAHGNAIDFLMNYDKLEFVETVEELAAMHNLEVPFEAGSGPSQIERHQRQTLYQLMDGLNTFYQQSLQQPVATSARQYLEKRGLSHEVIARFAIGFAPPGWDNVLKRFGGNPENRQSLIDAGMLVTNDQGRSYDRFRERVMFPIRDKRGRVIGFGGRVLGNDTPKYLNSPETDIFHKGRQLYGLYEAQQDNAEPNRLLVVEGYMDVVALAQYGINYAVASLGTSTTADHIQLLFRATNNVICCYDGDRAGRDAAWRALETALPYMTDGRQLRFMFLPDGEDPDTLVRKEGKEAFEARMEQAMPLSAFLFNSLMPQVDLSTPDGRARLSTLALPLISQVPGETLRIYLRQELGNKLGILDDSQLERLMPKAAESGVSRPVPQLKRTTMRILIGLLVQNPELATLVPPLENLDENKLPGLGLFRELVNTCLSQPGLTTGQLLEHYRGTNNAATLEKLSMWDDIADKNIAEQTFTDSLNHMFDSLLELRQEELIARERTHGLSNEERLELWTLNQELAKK
Procedure: as §1

GlmU = GlmU (UniProt A7ZTU1)
Chain of GlmU (A7ZTU1 whole entry, looked up): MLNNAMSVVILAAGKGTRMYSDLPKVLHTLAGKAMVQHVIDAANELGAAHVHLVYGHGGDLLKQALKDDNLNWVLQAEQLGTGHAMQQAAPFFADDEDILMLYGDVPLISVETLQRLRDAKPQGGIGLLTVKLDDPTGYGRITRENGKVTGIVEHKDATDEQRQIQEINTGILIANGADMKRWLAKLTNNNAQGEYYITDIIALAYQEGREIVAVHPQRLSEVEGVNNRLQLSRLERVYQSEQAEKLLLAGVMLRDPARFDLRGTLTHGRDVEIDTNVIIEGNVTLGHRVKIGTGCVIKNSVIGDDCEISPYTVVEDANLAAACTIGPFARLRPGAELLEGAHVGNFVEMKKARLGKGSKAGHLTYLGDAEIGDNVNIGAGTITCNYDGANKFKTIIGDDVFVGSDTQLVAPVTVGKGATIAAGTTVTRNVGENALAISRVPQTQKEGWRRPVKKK
Procedure: as §1

Guanlyate kinase = Guanlyate kinase (UniProt Q0TBG1)
Chain of Guanlyate kinase (Q0TBG1 whole entry): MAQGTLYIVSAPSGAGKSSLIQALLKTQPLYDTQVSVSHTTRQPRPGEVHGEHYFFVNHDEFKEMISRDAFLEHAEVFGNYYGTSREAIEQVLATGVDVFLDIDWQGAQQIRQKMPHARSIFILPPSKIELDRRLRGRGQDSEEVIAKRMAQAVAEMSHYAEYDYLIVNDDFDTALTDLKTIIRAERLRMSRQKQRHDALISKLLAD
Procedure: as §1

MurA = MurA (UniProt Q3YX52)
Chain of MurA (Q3YX52 whole entry): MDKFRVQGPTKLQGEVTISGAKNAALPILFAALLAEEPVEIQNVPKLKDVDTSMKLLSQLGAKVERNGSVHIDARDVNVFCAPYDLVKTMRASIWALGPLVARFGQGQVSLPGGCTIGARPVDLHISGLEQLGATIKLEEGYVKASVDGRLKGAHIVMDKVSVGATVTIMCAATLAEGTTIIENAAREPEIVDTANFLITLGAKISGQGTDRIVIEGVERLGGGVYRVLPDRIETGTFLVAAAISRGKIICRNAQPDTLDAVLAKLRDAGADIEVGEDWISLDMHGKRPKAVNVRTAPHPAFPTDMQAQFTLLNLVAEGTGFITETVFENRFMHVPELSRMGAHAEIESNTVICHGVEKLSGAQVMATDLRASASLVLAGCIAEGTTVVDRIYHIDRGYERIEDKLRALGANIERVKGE
Procedure: as §1

MurD = molecular target: T1, MurD (UniProt P14900)
T1 sequence (whole entry): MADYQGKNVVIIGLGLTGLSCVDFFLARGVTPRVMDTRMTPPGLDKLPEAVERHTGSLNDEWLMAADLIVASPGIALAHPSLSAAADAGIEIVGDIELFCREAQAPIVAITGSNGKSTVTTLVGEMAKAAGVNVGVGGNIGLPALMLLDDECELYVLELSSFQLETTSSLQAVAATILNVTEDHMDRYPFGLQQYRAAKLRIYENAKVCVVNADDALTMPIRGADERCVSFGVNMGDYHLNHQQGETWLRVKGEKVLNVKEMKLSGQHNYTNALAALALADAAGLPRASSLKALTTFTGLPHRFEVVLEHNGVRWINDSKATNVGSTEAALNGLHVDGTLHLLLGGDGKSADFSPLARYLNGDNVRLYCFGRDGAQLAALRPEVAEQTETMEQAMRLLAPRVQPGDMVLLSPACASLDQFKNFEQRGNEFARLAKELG
Procedure: as §1

MurF = molecular target: T2, MurF (UniProt P11880)
T2 sequence (whole entry): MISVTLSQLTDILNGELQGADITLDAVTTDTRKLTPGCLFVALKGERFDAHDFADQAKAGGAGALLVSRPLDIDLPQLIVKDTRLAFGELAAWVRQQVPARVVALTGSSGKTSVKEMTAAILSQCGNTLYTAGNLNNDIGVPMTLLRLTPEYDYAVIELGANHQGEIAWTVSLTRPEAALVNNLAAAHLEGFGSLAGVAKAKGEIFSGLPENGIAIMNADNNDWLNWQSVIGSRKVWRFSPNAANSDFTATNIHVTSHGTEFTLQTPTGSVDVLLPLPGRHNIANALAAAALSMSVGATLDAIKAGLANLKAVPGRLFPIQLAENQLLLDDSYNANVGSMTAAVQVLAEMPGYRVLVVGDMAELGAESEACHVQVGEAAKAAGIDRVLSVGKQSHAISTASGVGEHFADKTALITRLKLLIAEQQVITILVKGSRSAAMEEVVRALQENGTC
Procedure: as §1

RNA polymerase = tested on: RNA polymerase
Procedure: as §1

SMILES | relative enzymatic activity (DNA gyrase) | relative enzymatic activity (DNA helicase) | relative enzymatic activity (DNA ligase) | relative enzymatic activity (DNA polymerase) | relative enzymatic activity (DNA primase) | relative enzymatic activity (GlmU) | relative enzymatic activity (Guanlyate kinase) | relative enzymatic activity (MurA) | relative enzymatic activity (MurD) | relative enzymatic activity (MurF) | relative enzymatic activity (RNA polymerase)
O=C1NCCN1c1ncc([N+](=O)[O-])s1 | 0.684 ± 0.55 | 0.564 ± 0.22 | 0.852 ± 0.12 | 1.16 ± 0.25 | 0.839 ± 0.018 | 0.982 ± 0.011 | 0.863 ± 0.052 | 0.658 ± 0.11 | 0.628 ± 0.47 | 0.389 ± 0.55 | 0.792 ± 0.11
Cc1nnc(SCC2=C(C(=O)[O-])N3C(=O)C(NC(=O)Cn4cnnn4)C3SC2)s1.[Na+] (stereo not drawn) | 1.26 ± 0.15 | 0.672 ± 0.26 | – | 1.45 ± 0.57 | 0.707 ± 0.18 | 0.951 ± 0.036 | 1.13 ± 0.052 | 0.255 ± 0.063 | 0.612 ± 0.43 | 0.89 ± 0.17 | 0.961 ± 0.05
COC1(NC(=O)CSCC#N)C(=O)N2C(C(=O)[O-])=C(CSc3nnnn3C)CSC21.[Na+] (stereo not drawn) | 0.762 ± 0.27 | 0.259 ± 0.32 | 1.42 ± 0.28 | 1.16 ± 0.3 | 0.669 ± 0.18 | 1.12 ± 0.035 | 0.746 ± 0.076 | 0.167 ± 0.022 | 0.706 ± 0.47 | 1.01 ± 0.2 | 0.839 ± 0.031
Cl.N=C(N)n1cccn1 | 0.0897 ± 0.13 | 0.649 ± 0.3 | 1.13 ± 0.067 | 1.15 ± 0.22 | 0.868 ± 0.027 | 1.014 ± 0.0039 | 0.902 ± 0.2 | 0.813 ± 0.052 | 0.613 ± 0.43 | 0.939 ± 0.23 | 0.787 ± 0.012
